# Compounds with a hit are over-represented: about 19% of the library has one in this group of screens.
# HT1080 IDH1KD tx: qHTS for induction of synthetic lethality in tumor cells producing 2HG: qHTS for the HT-1080-IDH1KD cell line | HT-1080 IDH1 knockdown viability, ATP luminescence, 48 h | Potency, µM (series often up to 46.1 µM), inactives show top-dose activity, negative = toxicity, most hits filed as cytotoxic | hit rate 2% among 360,000;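 further: 0% = DMSO wells and -100% = cell-free medium wells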
#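 Using the IDH1-knockdown HT-1080 line run in the same batch and compound series as the NT line, viability after 48 h at 37 °C was determined by CellTiter-Glo luminescence and expressed as % activity.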
# DT40 TDP1 no CPT: qHTS for Inhibitors of human tyrosyl-DNA phosphodiesterase 1 (TDP1): qHTS in cells in absence of CPT; DT40 Tdp1-/- hTDP1 cells, no CPT, ATP luminescence, 48 h; Potency, µM (top dose mostly 46.2 µM), inactives show top-dose activity change, negative = growth inhibition, most hits filed as inhibitors; hit rate 15% among 420,000; AID 686978, 2013; further: nearly all actives have a fitted effect of over 55% in size
#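 Growth of hTDP1-complemented DT40 Tdp1-knockout cells is measured by ATP luminescence after at least 48 hr compound exposure at 37 °C, with DMSO substituting for the 20 nM CPT used in the parallel screen.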
# KB-V1 MDR tox: qHTS assay for MDR1-selective chemotherapeutics: Primary screen using the drug-selected MDR subline cells KB-V1. KB-V1 MDR cells viability, CellTiter-Glo, 72 h. Potency, µM (top dose mostly 46.1 µM), hits mostly cytotoxic. hit rate 3.4% among 400,000. AID 1347076, 2019; further: nearly all actives have a fitted effect of over 60% in size
#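 KB-V1 MDR subline cells in DMEM (phenol-red free, 10% FBS) exposed to compounds in qHTS concentration series for 72 h at 37 degrees C. Viability read by CellTiter-Glo luminescence; concentration-effect curves fitted after normalization and correction.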
# TDP1 cell CPT: qHTS for Inhibitors of human tyrosyl-DNA phosphodiesterase 1 (TDP1): qHTS in cells in presence of CPT | hit rate 12% among 420,000 | chicken DT40 Tdp1-/-;hTDP1 cells + 20 nM CPT, ATP luminescence, 48 h | Potency, µM (highest dose often 46.2 µM), inactives show at the top dose activity change, negative = growth inhibition, hits mostly inhibitors; further: nearly all actives have a fitted effect of over 55% in size
#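 Cell growth measured by CellTiter-Glo luminescence after a minimum 48 h, 37 C compound exposure with 20 nM CPT in Tdp1-knockout DT40 cells stably expressing hTDP1, seeded 400/well; qHTS titration format.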
# KB-3-1 cytotox: qHTS assay for MDR1-selective chemotherapeutics: Primary screen using the parental adenocarcinoma cell KB-3-1. KB-3-1 viability, CellTiter-Glo ATP luminescence, 72 h. Potency, µM (titrated, usually from 46.1 µM), hits mostly cytotoxic. hit rate 1.4% among 400,000. AID 1347075, 2019; further: nearly all actives have a fitted effect of over 60% in size
#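 Luminescent ATP read-out (CellTiter-Glo) measures survival of drug-naive KB-3-1 cells after 72 h compound exposure at 37 °C. Titration series was screened from lowest to highest concentration, with DMSO vehicle plates as background controls.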
# HT1080-NT tox: qHTS for induction of synthetic lethality in tumor cells producing 2HG: qHTS for the HT-1080-NT fibrosarcoma cell line; Potency, µM (highest dose often 46.1 µM), without a hit: at the top dose activity, negative = less viability, most hits filed as cytotoxic; hit rate 1.6% among 360,000; AID 686970, 2013; HT-1080-NT fibrosarcoma viability, CellTiter-Glo ATP luminescence, 48 h;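 further: NT is the 2HG producing partner of a matched IDH1 knockdown line; 0% = DMSO-treated cells and -100% = media-only wells without cells; nearly all actives have a fitted effect of over 55% in size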
#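 Viability by CellTiter-Glo luminescence after 48 h compound exposure at 37C of HT-1080-NT cells (750/well, RPMI, 5% FBS). % activity scaled between DMSO wells and medium-only wells, then curve-fitted and categorized by curve class.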
# * hit, by the source's call; i = inactive; ? = inconclusive; · = not tested or not shown. The call rests on the fitted dose curve; in most records, active means well fitted curve in the direction sought with a large enough effect; inconclusive means small, poorly fitted or top-dose-only effect, or another doubt; inactive means no such curve, though single readings can be large; an effect the other way counts as inactive or inconclusive. Unless noted, on the % scale 0 is the no-effect control and ±100 the full control effect; potency means the concentration at half of the fitted maximal effect.
SMILES,HT1080 IDH1KD tx,DT40 TDP1 no CPT,KB-V1 MDR tox,TDP1 cell CPT,KB-3-1 cytotox,HT1080-NT tox
Nc1cccc2cccnc12,·,5.6µM*,i,1.8µM*,i,·
O=C(NCC(c1ccco1)N1CCCCC1)c1ccc([N+](=O)[O-])s1 (configuration not stated),-5%,23µM*,?,18µM*,?,-7%
CN(C[C@@H](CC1CCCCC1)N(C[C@H](Cc1ccccc1)N(CCc1ccccc1)N=O)N=O)N=O,11%,?,i,23µM*,i,1%
CCCCCn1c2nc3ccccc3nc2c2c(=O)n(CC(C)C)cnc21,15%,-7%,i,-26%,i,10%
CCNC(=S)Nc1ccc(-c2nc3ccccc3[nH]2)cc1,-21%,?,i,6%,i,-24%
O=C(NC(=S)Nc1ccc(N2CCN(C(=O)c3ccccc3)CC2)cc1)c1cccs1,-18%,26µM*,?,?,i,-11%
CC(C)Sc1ncc(Cl)c(C(=O)Nc2ccc(S(=O)(=O)N3CCCCC3C)cc2)n1 (configuration not stated),·,18µM*,i,?,i,·
O=C(c1ccc(Cl)cc1)C1CCN(C(=S)Nc2ccccc2)CC1,-4%,16µM*,i,-17%,i,1%
COc1ccc(CC(=O)OCC(=O)c2ccc(OC)c(OC)c2)cc1,11%,-3%,i,5%,i,17%
O=C(CN1N=C(c2ccc(Cl)cc2)CCC1=O)NCc1cccnc1,25%,-5%,i,0%,i,18%
Nc1ccccc1C#Cc1ccc([N+](=O)[O-])cc1,-10%,?,i,-27%,i,-20%
COc1ccc(-c2c(C(=O)c3ccccc3)[nH]c(N)c2C(=O)c2ccc(Br)cc2)cc1OC,-14%,?,?,?,?,-24%
O=C(CSc1nnc(-c2ccc(C(F)(F)F)cn2)s1)c1ccc(Cl)cc1,15%,-1%,i,4%,i,10%
Cc1ccc(C(=O)NCC(=O)N2CCN(c3ccccc3)CC2)cc1,-1%,6%,i,7%,i,7%
O=C(CSc1nnc2scc(-c3ccccc3)n12)Nc1nsc(-c2ccc(Cl)cc2)n1,3%,21µM*,?,16µM*,i,12%
CCOC(=O)c1c(C)[nH]c(C(=O)OCCOc2ccccc2C)c1C,5%,-19%,?,-21%,i,14%
N#CC1=C(N)NC(=S)C(C(N)=O)C1c1ccc(Cl)cc1Cl (configuration not stated),?,18µM*,?,10µM*,i,?
COc1ccc(N2CCN(CCCNC(=O)c3cc(Nc4ccc(OC)cc4OC)nc4ccccc34)CC2)cc1,·,21µM*,?,23µM*,i,·
O=C(Nc1cc(Cl)cc(Cl)c1)c1cccc(OC(F)F)c1,-5%,?,16µM*,18µM*,13µM*,-13%
Cc1ccc(N2C(=O)CCSC23C(=O)N(Cc2ccccc2)c2ccccc23)cc1F (configuration not stated),·,12µM*,?,21µM*,i,·

# Screens: PubChem BioAssay, National Center for Advancing Translational Sciences (NCATS)
